The campaign covered roughly 59,000 compounds. About 6,200 (11%) were called active. Another 9% or so got no clear call; they are omitted. Rule as the data show it: active = max dye-equivalent concentration above about 10 nM; inconclusive = mostly about 1.1 nM to 9.6 nM; inactive = weaker than that. This excerpt belongs to a sample that is enriched for actives.

This assay is described as follows: qHTS Assay for Spectroscopic Profiling in 4-MU Spectral Region. Particulars: compound autofluorescence, 340/450 nm, 4-MU equivalents; stronger effect = higher value. The text has this: NIH Molecular Libraries Screening Centers Network [MLSCN] NIH Chemical Genomics Center [NCGC] […] Occasionally, the artifactual effect may originate from the compounds own spectral or other biophysical properties which generally tend to track its assay concentration. Pre-screening/profiling the library with respect to the compounds spectral properties should help one exclude false positives early on. While the most informative fluorescent profiling data set is obtained by performing a full excitation and emission scan of each well by using a monochromator-based plate reader, such an approach is practical only on a very limited scale as scanning each well requires long time. An alternative approach, applied here, is to perform plate reader scans using selected excitation and emission wavelength pairs to generate a multidimensional relational database that correlates compound concentration and the respective relative fluorescence intensity at a given wavelength set. A standard curve of 4-methylumbelliferone (4-MU) present on each plate as six-point concentration series, was used to compute a normalized fluorescence response, termed dye-equivalent concentration, for each compound at each concentration.
NCGC Assay Protocol Summary: Buffer: 100 mM Tris buffer, pH 8.0 Dye standard plate: The wells in columns 1 through 4 of a Kalypsys polypropylene 1536-well compound plate were filled with standard solutions of fluorophore corresponding to the spectral region of interest. Solutions of 4-MU were placed in the following wells: A1, B1: 3 mM, A2, B2: 300 uM, A3, B3: 30 uM, A4, B4: zero (DMSO), C1, D1: 3 uM, C2, D2: 900 nM, C3, D3: 300 nM, C4, D4: zero (DMSO). Assay Steps: Six uL of buffer were dispensed to 1536-well Greiner black plates. Compounds and dye standards (23 nL) were transferred via Kalypsys PinTool. The plates were incubated for 15 min at room temperature, and then read on ViewLux (Perkin-Elmer) High-throughput CCD imager using 340 nm and 450 nm excitation and emission filter set. Keywords: NIH Roadmap, MLSCN, MLI, MLSMR, qHTS, NCGC, Fluorescent Profiling, 4MU, 4-MU
(Quantitative high-throughput screening tests each substance at several concentrations.)
`Cc1ccccc1N1CCN(S(=O)(=O)C[C@@]23CC[C@H](C[C@H]2NC(=O)[C@@H](N)CCS(C)(=O)=O)C3(C)C)CC1`: the max dye-equivalent concentration entry is “inactive”.

Consider `CCCN1C2=C(C(=O)CCC2)C(c2ccc(O)c(Br)c2)C2=C1CCCC2=O`, for which the max dye-equivalent concentration was 78 nM (active).

Take `O=C(c1cnccn1)N1CCC2(CCCN(Cc3ccccc3)C2)CC1`: the max dye-equivalent concentration result is “inactive”.

Take `CCC(c1nnnn1Cc1ccco1)N(Cc1cc2cc(OC)ccc2[nH]c1=O)C1CCCCC1` (centres undefined): the max dye-equivalent concentration is 22 nM (active).

In the case of `COCCNc1ncnc2ccc(-c3cccnc3)cc12`, the max dye-equivalent concentration entry was “inactive”.

For `Nc1ccc2[nH]cc(CCC(=O)O)c2c1`, the max dye-equivalent concentration entry is “inactive”.

With `O=C(c1ccco1)N1CCC2(CC1)CCN(c1ncccn1)CC2`, the max dye-equivalent concentration entry is “inactive”.

On to `COCCNC(=O)CN(C(=O)CCC(=O)Nc1cc(C)on1)c1ccc(C)cc1C`, for which the max dye-equivalent concentration entry is “inactive”.

Take `CC(=O)OC(C)C[N+](C)(C)C` (centres undefined): the max dye-equivalent concentration is 500 nM (active).

For `COc1ccc(NC(=O)N2CC3(CCN(C(C)=O)CC3)C2)cc1`, the max dye-equivalent concentration entry is “inactive”.

`Cc1cccc(CNc2cc(-c3ccccc3Cl)ncn2)c1`: the max dye-equivalent concentration entry was “inactive”.

As for `COc1ccc2[nH]c(=O)c(-c3noc(-c4ccc(F)cc4)n3)cc2c1`, the max dye-equivalent concentration was 12 nM (active).

As to `Cc1nc(NCc2ccccc2)c(C(N)=O)c2c1COC(C)(C)C2`, the max dye-equivalent concentration is 100 nM (active).

Take `Cc1ccc2c(c1)c1ncn(CCC3=CCCCC3)c(=O)c1n2C`: the max dye-equivalent concentration was 38 nM (active).

On to `CC1(C)Cc2ccccc2-c2nc(CN3CCOCC3)[nH]c(=O)c21`, for which the max dye-equivalent concentration result was “inactive”.

As for `Cc1cc(C)c(C#N)c(SCc2ccccc2C(=O)O)n1`, the max dye-equivalent concentration is 13 nM (active).

With `O=C(NCCN1CCOCC1)c1c(F)c(F)c(F)c(F)c1F`, the max dye-equivalent concentration entry is “inactive”.

`c1ccc(CCc2nc(-c3ccncc3)no2)cc1`: the max dye-equivalent concentration result was “inactive”.

Take `CCn1cc(C(=O)N2CCN(C3CCCCC3)CC2)c2cc(OC)c(OC)cc2c1=O`: the max dye-equivalent concentration result was “inactive”.

Take `O=C(/C=N/O)Nc1ccccc1`: the max dye-equivalent concentration result was “inactive”.

With `CCOc1cccc(-c2nn3c(-c4ccccn4)nnc3s2)c1`, the max dye-equivalent concentration entry was “inactive”.

Regarding `Cc1nc2ccccc2cc1O`, the max dye-equivalent concentration is 2300 nM (active).

For `CCCOc1ccc(NC(=O)C2CCCNC2=O)cc1` (centres undefined), the max dye-equivalent concentration entry was “inactive”.

For `O=C(Nc1cccc(Cl)c1)OCc1ccccn1`, the max dye-equivalent concentration result is “inactive”.

As for `Cc1ccc(Oc2nc3ccccc3n3c(C)nnc23)cc1`, the max dye-equivalent concentration entry was “inactive”.

In the case of `CCOc1ccc(N=NS(=O)(=O)O)cc1`, the max dye-equivalent concentration entry is “inactive”.

Turning to `CCn1c(SCC(=O)NCc2ccco2)nnc1-c1ccc(N)cc1`, the max dye-equivalent concentration result is “inactive”.

As to `O=C(CSc1nc(-c2ccco2)cc(C(F)(F)F)n1)NCc1cccs1`, the max dye-equivalent concentration entry was “inactive”.

Take `Cc1cccc(-c2noc(-c3ccc(F)cc3)n2)c1`: the max dye-equivalent concentration result was “inactive”.

Consider `CCOC(=O)C1CCN(C(=O)C2CCN(S(=O)(=O)CC)CC2)CC1`, for which the max dye-equivalent concentration result is “inactive”.

Take `Cc1ccc(C(=O)N(CN2CCCC2=O)c2ccc(F)cc2)cc1`: the max dye-equivalent concentration result was “inactive”.

For `Cc1ccc2cccc(O)c2[n+]1[O-]`, the max dye-equivalent concentration is 17 nM (active).

With `Cc1ccc(NC(=O)CCN2CCc3ccccc3C2)cc1`, the max dye-equivalent concentration result is “inactive”.

Regarding `N#C/C=C1\Sc2ccccc2C(=O)N1CC(=O)N1CCN(S(=O)(=O)c2ccccc2)CC1`, the max dye-equivalent concentration is 18 nM (active).

For the compound `Cc1ccnc(NC(=O)c2ccc(NC(=O)c3ccco3)cc2)c1`, the max dye-equivalent concentration entry was “inactive”.

With `Cc1ccc(S(=O)(=O)NCC(=O)N(CC(=O)NC2CCCCC2)Cc2ccco2)cc1`, the max dye-equivalent concentration entry was “inactive”.

On to `CC1CCc2sc3nc(N4CCN(CCO)CC4)n4ncnc4c3c2C1` (centres undefined), for which the max dye-equivalent concentration entry is “inactive”.

For the compound `Cc1ccc(C(=O)O)cc1S(=O)(=O)NCC1CCCO1` (centres undefined), the max dye-equivalent concentration result is “inactive”.

In the case of `O=C(c1cc(-c2cccs2)on1)N1CCCCC1`, the max dye-equivalent concentration entry is “inactive”.

On to `Cc1ccc2cc(C#N)c(SCC(=O)NCC3CCCO3)nc2c1C` (centres undefined), for which the max dye-equivalent concentration entry is “inactive”.

On to `COCCCNC(=O)c1ccc2c(c1)ncn2-c1ccccc1OC`, for which the max dye-equivalent concentration entry was “inactive”.

Turning to `CCOc1ccc(OCC)c(NC(=O)CSc2nnc(Cn3cnc4ccccc43)n2C)c1`, the max dye-equivalent concentration entry is “inactive”.

As to `COc1cc2cc(CN(CCN3CCCC3)C(=O)Nc3ccccc3Cl)c(=O)[nH]c2cc1OC`, the max dye-equivalent concentration is 250 nM (active).

For the compound `CC(=O)OCc1cc(=O)n(C)c(=O)n1C`, the max dye-equivalent concentration entry was “inactive”.

Turning to `N#CCSc1nc2ccccc2c(=O)n1-c1ccccc1`, the max dye-equivalent concentration entry is “inactive”.

For the compound `COC(=O)c1ccccc1NC(=O)c1ccccc1NS(C)(=O)=O`, the max dye-equivalent concentration entry was “inactive”.

In the case of `COc1cc(OC)c(C(=O)NC2CC(C)(C)NC(C)(C)C2)cc1OC`, the max dye-equivalent concentration entry is “inactive”.

In the case of `CCn1c(COc2cccc(OC)c2)nnc1SCC(=O)N1CCOCC1`, the max dye-equivalent concentration entry was “inactive”.

Consider `CCC(C)(C)n1nnnc1C(c1cccs1)N1CCN(Cc2ccccc2)CC1` (centres undefined), for which the max dye-equivalent concentration entry was “inactive”.

Regarding `COc1cccc(-c2nnc(N(C)C(=O)c3ccno3)s2)c1`, the max dye-equivalent concentration is 34 nM (active).

Take `CCOC(=O)c1[nH]c2ccccc2c1N=C(C)N(CC)CC`: the max dye-equivalent concentration result was “inactive”.

Consider `O=C1C2(c3ccccc3)CN(CCCO)CC1(c1ccccc1)CN(CCCO)C2`, for which the max dye-equivalent concentration result was “inactive”.

With `CCOc1ccccc1C(=O)NCc1ccco1`, the max dye-equivalent concentration result was “inactive”.

Regarding `Cc1cccc(-n2c(N)c(C(=O)N3CCN(C)CC3)sc2=S)c1`, the max dye-equivalent concentration result is “inactive”.
